Results reported in PubChem BioAssay AID504397 (Broad Institute, 2011).
Potency and affinity values are given separately. Calls of active or inactive are those of the source. Where a call stands in place of a potency, no number is given. No rule for the calls is given here.

Assay: toxicity toward cultured mammalian cells – cell-based, plate reader, cherry-pick samples, cytotoxicity control, dose response (AID 504397)
Settings: plate reader viability; series mostly up to 35 µM

With `CCOC(=O)[C@@H]1[C@H]2COc3ccc(Br)cc3[C@@H]2N2C(=O)N(c3cccc(C)c3)C(=O)[C@]12C` the outcome was “inactive”.
